# The list is not random: actives were taken first. Their share in the collection is about 9.3%.
# SMN2 splice up: increases expression of the SMN2 splice variant. HEK293 SMN2-luciferase splicing reporter, luminescence, 30-36 h. AID 1458. Potency, µM (series often up to 46.1 µM), actives largely listed as activators. actives 2.8% (n = 210,000); note: nearly all actives have a fitted effect of over 55% in size
#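 HEK293 cells carry an SMN2 […]–luciferase reporter in which exon 7 inclusion puts luciferase in frame. Cells were plated 10-12 h before compound addition, then incubated 30-36 h at 37C. ONE-Glo luminescence was read; sodium butyrate at 4.5 mM final served as control.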
# ELG1 genotox: induces genotoxicity in HEK293T cells with luciferase-tagged ELG1; Potency, µM (top dose mostly 46 µM), most hits filed as activators; HEK293T ELG1-luciferase reporter, luminescence, 16 h; actives 1.3% (n = 330,000); note: nearly all actives have a fitted effect of over 60% in size
#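 Cells (2,000/well) expressing the ELG1-luciferase fusion are dosed by pin tool and kept 16 hr at 37 °C, 5% CO2. Signal comes from ONE-Glo luciferase reagent after 30 min at room temperature.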
# NPC1 promoter act: activators of NPC1 promoter; Huh7 NPC1 promoter luciferase reporter, 24 h; Potency, µM (titrated, usually from 9.22 µM), hits mostly activators; actives 2.4% (n = 320,000); AID 485313; note: nearly all actives have a fitted effect of over 60% in size
#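 Huh7 reporter cells (NPC1 promoter driving luciferase) are dosed with compound for 24 h at 37 °C, 5% CO2; luciferase detection reagent is then added and luminescence measured after 10 min at ambient temperature.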
# Rab9 promoter act: activates the Rab9 promoter. Huh7 Rab9 promoter-luciferase reporter, luminescence, 24 h. Potency, µM (titrated, usually from 9.22 µM), usual class: activators. actives 2.8% (n = 320,000). AID 485297; note: nearly all actives have a fitted effect of over 60% in size
#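 Stable Rab9-luc Huh7, 1500 cells/well, 2 h settle; cmpd in DMSO, 24 h, 37 °C/5% CO2; luciferase reagent 10 min RT; luminescence.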
# ELG1 repair inh: inhibitors of ELG1-dependent DNA repair in HEK293T cells; HEK293T ELG1-luciferase reporter, luminescence, 16 h; DNA damage induced by 5-fluorouridine; Potency, µM (highest dose often 46.1 µM), hits mostly inhibitors; actives 2.3% (n = 330,000); note: nearly all actives have a fitted effect of over 55% in size
#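 Step one: seed 2,000 cells per well. Step two: pin-transfer compound or DMSO alongside 5-fluorouridine. Step three: incubate 16 hr, 37 °C, 5% CO2. Step four: add ONE-Glo, wait 30 min, read luminescence.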
# FLuc counter: counter-screen for miR-21 project: firefly luciferase inhibitors or activators; purified FLuc, Km substrates, luminescence inhibition; actives 6.9% (n = 360,000); Potency, µM (doses to about 57.5 µM), most hits filed as inhibitors; note: nearly all actives have a fitted effect of over 55% in size
# Target sequence (P08659 whole entry, looked up): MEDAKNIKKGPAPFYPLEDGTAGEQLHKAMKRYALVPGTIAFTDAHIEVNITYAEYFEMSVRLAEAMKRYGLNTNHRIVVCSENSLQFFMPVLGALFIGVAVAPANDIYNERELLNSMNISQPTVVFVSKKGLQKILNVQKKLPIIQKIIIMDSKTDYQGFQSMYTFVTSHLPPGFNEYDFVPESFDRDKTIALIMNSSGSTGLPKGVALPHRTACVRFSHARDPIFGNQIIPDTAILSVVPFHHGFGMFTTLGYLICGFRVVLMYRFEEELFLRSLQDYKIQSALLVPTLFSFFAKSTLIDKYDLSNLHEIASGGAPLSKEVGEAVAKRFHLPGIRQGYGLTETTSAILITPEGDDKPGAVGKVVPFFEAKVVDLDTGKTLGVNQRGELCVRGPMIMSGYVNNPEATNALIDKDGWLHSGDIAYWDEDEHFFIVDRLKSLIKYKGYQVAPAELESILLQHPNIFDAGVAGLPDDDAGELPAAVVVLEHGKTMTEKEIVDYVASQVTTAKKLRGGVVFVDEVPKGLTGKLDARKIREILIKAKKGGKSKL
#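 Purified P. pyralis luciferase (10nM final) with 10uM D-luciferin and 10uM ATP (Km levels) in 50mM Tris acetate pH 7.5, 10mM Mg acetate, 0.01% Tween-20, 0.05% BSA; qHTS 6-point titration, ~60 µM downward; luminescence read.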
# A number is an active result; - = inactive; ? = inconclusive; . = not tested or not shown; [ ] = dose if it differs, or a comment. Calls come from the whole dose curve; as a rule, active = well fitted curve in the direction sought with a large enough effect; inconclusive = small, poorly fitted or top-dose-only effect, or another doubt; inactive = no such curve, though single readings can be large; an effect the other way counts as inactive or inconclusive.
SMILES,SMN2 splice up,ELG1 genotox,NPC1 promoter act,Rab9 promoter act,ELG1 repair inh,FLuc counter
Cc1ccc(C(=O)CCC(=O)NC2CCCC(C)C2C)cc1 (configuration not stated),.,-,-,-,-,-
O=C(Nc1ccc(/C=C/c2nc3ccccc3o2)cc1)c1cccc(C(F)(F)F)c1,.,?,-,?,?,?
Cc1nn(-c2ccccc2)c(C)c1/C=N/NC(=O)c1ccccc1O,.,-,-,-,?,1.9µM
CC1=Nc2ccc3ccccc3c2C1(C)C,-,-,-,-,-,-
O=C(N/N=C/c1cccc(F)c1)c1c(O)c2c([nH]c1=O)CCCC2,12.6µM,?,1.58µM,2µM,?,?
Clc1cc(Cl)c2nc(N3CCOCC3)sc2c1,?,?,-,?,?,17µM
CS(=O)(=O)N1N=C(c2ccccc2)CC1c1ccc2c(c1)OCO2 (configuration not stated),?,?,3.5µM,2.8µM,?,21µM
CCCc1c(O)nc(SCC(=O)NCc2ccco2)[nH]c1=O,-,-,-,-,-,-
CCOC(=O)Cc1csc(NC(=O)c2ccc(Br)o2)n1,-,-,-,-,-,?
COc1ccc(CNC(=O)C2Cc3cc(S(=O)(=O)N4CCCC4)ccc3N2C(C)=O)c(OC)c1 (configuration not stated),.,-,-,-,-,-
CCOC(=O)c1c(C)[nH]c(C)c1S(=O)(=O)N1CCC(C(=O)Nc2ccc(OCC)cc2)CC1,.,.,.,.,.,-
Cc1cc(-n2nnc3ccccc32)nc2ccccc12,0.224µM,-,-,-,?,-
CC(=O)Nc1ccc(-c2csc(NC(=O)C3=COCCO3)n2)cc1,.,-,-,?,-,-
CCOC(=O)c1ccc(CN(Cc2ccc(Br)cc2)S(=O)(=O)c2cccc(Cl)c2C)cc1,.,.,.,.,.,-
Oc1ccccc1/C=N/N1CCCCC1,-,?,-,-,?,24µM
O=C(NNc1ccccc1F)C1CCC1,.,-,-,-,16µM,-
CCOC(=O)/C(=N\Nc1cc(Cl)ccc1Cl)N1CCOCC1,-,-,-,-,-,-
CCCOc1ccccc1/C=C1\SC(N)=NC1=O,.,-,-,-,?,-
Clc1ccccc1OCCn1cnc2ccccc21,-,?,-,?,?,17µM
COc1cc(/C=C2/C(=O)NN(c3ccc(Cl)c(Cl)c3)C2=O)cc([N+](=O)[O-])c1O,.,-,-,-,-,?
CCOC(=O)N1CCN(C(=O)c2ccc(CS(=O)(=O)c3ccccc3OC)o2)CC1,-,-,-,-,?,-
CN1CCN(C(=S)c2ccc(-c3cccc(Cl)c3Cl)o2)CC1,.,?,?,?,?,4.8µM
COc1cc2c(=O)n(CCC(=O)NCC3CCCO3)c(=O)n(CC(=O)Nc3ccc(C)cc3)c2cc1OC (configuration not stated),-,-,-,-,-,-
CC1(C)CC(=O)c2sc(NC(=O)CCS(=O)(=O)c3ccccc3)nc2C1,-,-,-,-,?,-
c1ccc(CCc2nc3ccccc3[nH]2)cc1,.,?,?,?,?,17µM
SMILES,SMN2 splice up,ELG1 genotox,NPC1 promoter act,Rab9 promoter act,ELG1 repair inh,FLuc counter
COC(=O)C1C(=O)c2c([nH]c(C(=O)OC3CCCCCC3)c2C)CC1C (configuration not stated),?,18µM,?,?,?,?
C/C(N)=C(/C#N)C(=O)CSc1nnc(-c2ccccc2Br)o1,2.8µM,2.6µM,0.45µM,0.4µM,?,0.85µM
Cc1cccc(/C=N\NC(=O)c2csnn2)c1,-,?,?,-,?,8.49µM
COc1ccc(C)cc1C1=Nc2ccccc2C1(C)C,-,-,-,-,-,-
COCCNC(=O)/C(C#N)=C/c1ccc(N2CCOCC2)o1,-,-,-,-,-,-
Cc1ccc(-c2cn3cccnc3n2)cc1NC(=O)c1c(-c2ccccc2Cl)noc1C,-,-,-,-,?,?
CN(Cc1ccccc1)C(=S)Nc1ccc2nc3n(c(=O)c2c1)CCCCC3,-,-,-,-,-,-
CCOc1ccccc1C(=O)Nc1nnc(SCC(=O)N2CCOCC2)s1,-,-,-,-,-,-
Cn1c(/N=C/c2ccc3c(c2)OCO3)nc2ccccc21,-,-,-,-,-,0.239µM
COc1ccccc1-c1ccc(/C=C2\C=CC(=O)O2)o1,.,-,-,-,?,7.6µM
COC(=O)c1ccc(C(=O)OC)c(NC(=O)Nc2ccc3c(c2)OCO3)c1,?,15µM,?,?,?,21µM
NS(=O)(=O)c1ccc(CNC(=O)c2scc3c2CCCC3)cc1,-,-,-,-,?,-
COc1cccc(C(=O)N2c3cc(C)ccc3C(C)(c3ccccc3)CC2(C)C)c1 (configuration not stated),-,.,.,.,.,-
Nc1ccn(CC(=O)N[C@H](CO)Cc2c[nH]c3ccccc23)c(=O)n1,.,-,-,-,-,-
Cc1ccccc1C(=O)O/N=C(\c1ccccc1)c1ccccn1,-,-,-,-,-,21µM
COc1cccc(C(=O)Nc2cccc(NC(=O)c3ccccc3Cl)c2)c1,.,-,-,-,-,15µM
COc1ccccc1N1CCN(C(=O)CN(C)S(=O)(=O)c2ccc3c(c2)c(=O)n(C)c(=O)n3C)CC1,-,-,-,-,-,-
O=C(CNc1ccc(F)cc1Cl)Nc1cccc(S(=O)(=O)N2CCCCC2)c1,.,-,-,-,-,11µM
CCCC(=O)Nc1ccc(NC(=O)c2ccccc2F)cn1,.,-,?,?,?,?
C/C(=N\OCC(=O)NC12CC3CC(CC(C3)C1)C2)c1cc2ccccc2o1,.,-,-,-,-,?
O=C(CCN1C(=O)c2ccccc2Sc2ncccc21)Nc1ccc(F)cc1F,.,.,.,.,.,-
Cc1cccc(NC(=O)c2ccc(NC(=O)c3ccccc3Br)cc2)c1,.,-,-,-,?,-
CCCC(=O)N1CCN(c2nc3ccccc3s2)CC1,.,?,1.41µM,1.12µM,?,7.57µM
